# In PubChem BioAssay (NCATS):
# Inconclusive results are not listed. Where a call stands in place of a potency, no number is given. The source made the active and inactive calls. Unless noted, calls follow the shape of the dose curve; as a rule, active = well fitted curve in the direction sought with a large enough effect; inconclusive = small, poorly fitted or top-dose-only effect, or another doubt; inactive = no such curve, though single readings can be large; an effect the other way counts as inactive or inconclusive.
# Key:
# [1] = biological target: Aldehyde dehydrogenase, mitochondrial (Homo sapiens) (UniProt P05091); assay: qHTS for Inhibitors of the Aldehyde Dehydrogenase Family (ALDH2) Confirmatory screens (AID 2061303; active = well fitted inhibition curve with a large enough effect; title and protocol of this record describe different tests; also: nearly all actives have a fitted effect of over 45% in size; also: potency is read from the fitted curve at half-maximal effect)
# [2] = qHTS for Inhibitors of the Aldehyde Dehydrogenase Family (ALDH1A2, ALDH1A3, ALDH2, ALDH3A1) (AID 2061307); also: nearly all actives have a fitted effect of over 50% in size; as to potency: test system not described further here; potency is read from the fitted curve at half-maximal effect
# [3] = biological target: Aldehyde dehydrogenase, mitochondrial (Homo sapiens) (UniProt P05091); assay: qHTS for Inhibitors of the Aldehyde Dehydrogenase Family (ALDH2) Primary screen (AID 2061308); also: nearly all actives have a fitted effect of over 55% in size; also: potency is read from the fitted curve at half-maximal effect
# [4] = biological target: Retinaldehyde dehydrogenase 3 (Homo sapiens) (UniProt P47895); assay: qHTS for Inhibitors of the Aldehyde Dehydrogenase Family (ALDH1A3) Confirmatory screens (AID 2061311); also: nearly all actives have a fitted effect of over 60% in size; also: potency is read from the fitted curve at half-maximal effect
# [5] = biological target: Retinaldehyde dehydrogenase 3 (Homo sapiens) (UniProt P47895); assay: qHTS for Inhibitors of the Aldehyde Dehydrogenase Family (ALDH1A3) Validation screen (AID 2061312); also: nearly all actives have a fitted effect of over 45% in size; also: potency is read from the fitted curve at half-maximal effect
# [6] = biological target: Retinal dehydrogenase 2 (Homo sapiens) (UniProt O94788); assay: qHTS for Inhibitors of the Aldehyde Dehydrogenase Family (ALDH1A2) Confirmation screens (AID 2061314); also: nearly all actives have a fitted effect of over 65% in size; also: potency is read from the fitted curve at half-maximal effect
# [7] = biological target: Retinaldehyde dehydrogenase 3 (Homo sapiens) (UniProt P47895); assay: qHTS for Inhibitors of the Aldehyde Dehydrogenase Family (ALDH1A3) Primary screen (AID 2061315)
# [8] = biological target: Aldehyde dehydrogenase 1A1 (Homo sapiens) (UniProt P00352); assay: qHTS for Inhibitors of the Aldehyde Dehydrogenase Family (ALDH1A1) Confirmatory screens (AID 2061316); also: nearly all actives have a fitted effect of over 65% in size; also: potency is read from the fitted curve at half-maximal effect
structure (smiles),measurement,setting,value
CCN1CCN(C(=O)N[C@@H](C(=O)N[C@@H]2C(=O)N3[C@@H]2SC(C)(C)[C@@H]3C(=O)O)c2ccccc2)C(=O)C1=O,Potency,[1],inactive
same,Potency,[2],inactive
same,Potency,[3],inactive
same,Potency,[4],inactive
same,Potency,[5],inactive
same,Potency,[6],inactive
same,Potency,[7],inactive
same,Potency,[8],inactive
NC(=O)C1CCN(c2nc(-c3ccc([N+](=O)[O-])cc3)cs2)CC1,Potency,[1],25.1 µM (active)
same,Potency,[2],11.3 µM (active)
same,Potency,[3],inactive
same,Potency,[4],22.5 µM (active)
same,Potency,[6],3.18 µM (active)
same,Potency,[7],inactive
Fc1ccc(-c2ccc(CNCc3ccco3)o2)cc1,Potency,[1],inactive
CCN1CCN(c2ccc(Nc3ccc(-c4ccc(C(N)=O)cc4)n4ncnc34)cc2)CC1,Potency,[1],inactive
same,Potency,[2],inactive
same,Potency,[3],inactive
CCN(CC)S(=O)(=O)c1ccc2c(c1)N(CC(=O)Nc1ccc(OC)cc1)C(=O)CS2,Potency,[1],inactive
Cc1ccc(-c2nccc(=O)n2CC(=O)NCCc2ccccc2)cc1,Potency,[1],inactive
same,Potency,[2],inactive
same,Potency,[3],inactive
same,Potency,[4],inactive
same,Potency,[6],inactive
same,Potency,[7],inactive
Cc1c(NS(=O)(=O)c2cccc(C(=O)O)c2)c(=O)n(-c2ccccc2)n1C,Potency,[1],inactive
O=C(NCc1cccs1)c1nc(-c2ccc(F)cc2)c2ccccn12,Potency,[1],inactive
same,Potency,[2],inactive
COc1ccc(C=O)cc1COc1ccc(NC(C)=O)cc1,Potency,[1],3.16 µM (active)
same,Potency,[2],0.318 µM (active)
same,Potency,[3],inactive
same,Potency,[4],15.8 µM (active)
same,Potency,[6],3.18 µM (active)
same,Potency,[7],inactive
CCOc1ccc(NC(=O)c2nnn(-c3ccc(F)c(Cl)c3)c2C)cc1,Potency,[1],inactive
CCCCC(=O)N1CCC(C(=O)Nc2ccc([S+](=O)([O-])Nc3nccs3)cc2)CC1,Potency,[1],inactive
same,Potency,[2],inactive
same,Potency,[3],inactive
same,Potency,[4],inactive
same,Potency,[6],inactive
same,Potency,[7],inactive
C=C(C(=O)OC)C1CCC2(C)C(O[C@@H]3O[C@H](CO)[C@@H](O)[C@H](O)[C@H]3O)CC(=O)C(C)C2C1O (stereo partly drawn),Potency,[1],inactive
same,Potency,[2],inactive
same,Potency,[3],inactive
same,Potency,[4],11 µM (active)
same,Potency,[6],inactive
Cc1ccc(-c2cnc(N3CCC(C(N)=O)CC3)s2)cc1,Potency,[1],25.1 µM (active)
same,Potency,[2],10.1 µM (active)
same,Potency,[3],inactive
CC(C)C[C@H]1C(=O)N2CCC[C@H]2[C@]2(O)O[C@](NC(=O)[C@@H]3C=C4c5cccc6[nH]c(Br)c(c56)C[C@H]4N(C)C3)(C(C)C)C(=O)N12,Potency,[1],inactive
same,Potency,[2],inactive
CCc1nnc2ccc(NCc3ccc(F)cc3)nn12,Potency,[1],inactive
COc1ccc(-c2cnc(C)o2)cc1S(=O)(=O)Nc1ccc(C)c(F)c1,Potency,[1],inactive
COc1ccc(-c2nc3ccccc3s2)cc1,Potency,[1],inactive
same,Potency,[2],1.7 µM (active)
same,Potency,[3],inactive
same,Potency,[4],1.42 µM (active)
same,Potency,[6],inactive
Cc1ccc(-c2c(CN3CCN(c4cccc(C(F)(F)F)c4)CC3)csc2C)cc1,Potency,[1],inactive
CN(CC(=O)Nc1cccc(F)c1)S(=O)(=O)c1ccc2c(c1)n(C)c(=O)c(=O)n2C,Potency,[1],inactive
CC(C)c1ccccc1-c1ncc(F)c(NCc2ccc(-c3cccnc3)cc2)n1,Potency,[1],5.01 µM (active)
same,Potency,[2],14.1 µM (active)
same,Potency,[3],inactive
same,Potency,[4],8.96 µM (active)
same,Potency,[6],inactive
Cc1cc2occ(CN(C)CCN(C)Cc3cn(-c4cccc(C(F)(F)F)c4)c4ccccc34)c(=O)c2cc1C,Potency,[1],inactive
same,Potency,[2],inactive
same,Potency,[3],inactive
same,Potency,[4],inactive
same,Potency,[5],inactive
same,Potency,[6],inactive
same,Potency,[7],inactive
same,Potency,[8],10.1 µM (active)
CN(C)C(=O)c1ccc(-c2ccc3ncn(-c4ccc(F)cc4F)c(=O)c3n2)cc1,Potency,[1],inactive
CCn1ccnc1CN(C)c1nccc(-c2ccc(C)nc2C)n1,Potency,[1],inactive
COc1nc2ccc(Br)cc2cc1[C@@H](c1ccccc1)[C@@](O)(CCN(C)C)c1cccc2ccccc12,Potency,[1],1.27 µM (active)
same,Potency,[2],0.896 µM (active)
same,Potency,[3],708 nM (active)
same,Potency,[4],8.96 µM (active)
same,Potency,[5],1.26 µM (active)
same,Potency,[6],1.79 µM (active)
same,Potency,[8],0.142 µM (active)
NC(=O)C1CCN(c2ncc(-c3ccc(Cl)cc3)s2)CC1,Potency,[1],inactive
same,Potency,[2],12.7 µM (active)
same,Potency,[3],inactive
same,Potency,[4],inactive
same,Potency,[6],inactive
same,Potency,[7],inactive
N#Cc1c(-c2csc(-c3no[n+]([O-])c3C#N)c2)no[n+]1[O-],Potency,[1],14.1 µM (active)
same,Potency,[2],6.34 µM (active)
same,Potency,[3],inactive
same,Potency,[4],12.7 µM (active)
same,Potency,[6],2.25 µM (active)
same,Potency,[7],inactive
same,Potency,[8],11.3 µM (active)
Cc1nc2ccc(Nc3nc(Nc4c(C)cc(C=CC#N)cc4C)nc4nc[nH]c34)cc2s1,Potency,[1],inactive
same,Potency,[2],10.1 µM (active)
same,Potency,[3],inactive
same,Potency,[4],inactive
same,Potency,[6],inactive
same,Potency,[7],inactive
Cc1ccc(-c2cc(C(=O)N3CCCCC3)c3ccccc3n2)cc1C,Potency,[1],inactive
same,Potency,[2],inactive
same,Potency,[3],inactive
same,Potency,[4],inactive
same,Potency,[6],inactive
same,Potency,[7],inactive
same,Potency,[8],inactive
